Results on four molecules are retold here after PubChem BioAssay.

Assay [1] can be described thus: optical density shifts of acrAB sulA E. coli – strain DRC41, OD650, 48 h, E. coli filamentation inducer project, primary screen (AID 1152).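 Also: E. coli MC1000 strain DRC41 lacking acrAB efflux pump and sulA.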 Particulars: higher = more signal, called active from +8 up or from −8 down.
Assay [2] is described as follows: probe aLefty1 binding on compound microarray – biochemical, small-molecule microarray, 635/667 nm fluorescence, primary screen (AID 1153).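 Also: score merges spot fluorescence with signal-to-noise ratio from the scanned slide images.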 As to conditions: higher = more signal.
Assay [3] can be described thus: plasmodial surface anion channel blockers, osmotic lysis – cell-based, P. falciparum Indochina, OD700, 1 h, primary screen (AID 1154). Particulars: P. falciparum Indochina infected RBC osmotic lysis, higher = more signal, called active from +8 up or from −8 down.
Assay [4] is described as follows: plasmodial surface anion channel blockers, osmotic lysis – cell-based, P. falciparum Indochina, OD700, 2 h, primary screen (AID 1155).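 Also: lysis reports solute entry through the parasite surface anion channel PSAC.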 Particulars: P. falciparum Indochina infected erythrocytes, higher = more signal, called active from +8 up or from −8 down.
The nature of assay [5]: changes in parasitized red cell lysis, either direction – P. falciparum Indochina, OD700, 3 h, PSAC antagonist project, primary screen (AID 1156). As to conditions: P. falciparum-infected erythrocytes, osmotic lysis, higher = more signal, called active from +8 up or from −8 down.
The nature of assay [6]: plasmodial surface anion channel blockers, osmotic lysis – cell-based, P. falciparum Indochina, OD700, 18 h, primary screen (AID 1157). As to conditions: P. falciparum Indochina infected erythrocytes, osmotic lysis OD700, 18 h; higher = more signal, called active from +8 up or from −8 down.
Assay [7] can be described thus: S6 kinase pathway phospho-S6 level changes – cell-based, A549, cytoblot, luminescence, serum-stimulated, primary screen (AID 1158).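 Also: serum-stimulated A549 lung adenocarcinoma cells; signal is phosphorylated S6 detected by cytoblot immunostaining with HRP secondary.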 As to conditions: 5 h, higher = more signal.
The target of assay [8] is NADPH oxidase 2 (Homo sapiens) (UniProt P04839). Kind of assay: compounds shifting NOX2 Amplex Red fluorescence – cell-based, HEK293-NOX2, PMA-stimulated, NOX inhibitor project, primary screen (AID 1159). Also: test concentration not given here. As to conditions: 45 min, higher = more signal, called active from +8 up or from −8 down.
Assay [9] deals with NADPH oxidase 4 (Homo sapiens) (UniProt Q9NPH5). Kind of assay: compounds shifting NOX4 Amplex Red fluorescence – cell-based, HEK293-NOX4, tetracycline-induced, NOX inhibitor project, primary screen (AID 1160). Particulars: HEK293-NOX4, Amplex Red H2O2 fluorescence, 45 min; higher = more signal, called active from +8 up or from −8 down.
For assay [10], the target named is NADPH oxidase 5 (Homo sapiens) (UniProt Q96PH1). Kind of assay: compounds shifting NOX5 Amplex Red fluorescence – cell-based, HEK293-NOX5, NOX inhibitor project, primary screen (AID 1161). As to conditions: HEK293-NOX5, ionomycin, 45 min, higher = more signal.
A short description of assay [11]: compound effects on lung adenocarcinoma cell viability – A549, calcein-AM fluorescence, 48 h, basal, profiling panel (AID 1162). Also: test concentration not given here. As to conditions: higher = more signal.
Assay [12] can be described thus: compound effects on differentiated 3T3-L1 adipocyte viability – cell-based, 3T3-L1 adipocytes, calcein-AM fluorescence, 48 h, basal, profiling panel (AID 1163). Also: test concentration not given here. Particulars: 3T3-L1 adipocytes viability, higher = more signal.
Assay [13] is described as follows: compound effects on hepatocellular carcinoma cell viability – HepG2, calcein-AM fluorescence, 48 h, basal, profiling panel (AID 1164). Also: test concentration not given here. Particulars: higher = more signal.
A short description of assay [14]: compound effects on multiple myeloma cell viability – MM1S, calcein-AM fluorescence, 48 h, basal, profiling panel (AID 1165).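 Also: viability of MM1S multiple myeloma cells under basal unstimulated conditions; test concentration not given here.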 Particulars: higher = more signal.
A short description of assay [15]: calcein-AM signal in unstimulated myeloma cells – cell-based, calcein-AM fluorescence, 48 h, PK04 Diversity Set, profiling panel (AID 1166).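 Also: cells grown under basal conditions without added stimulus; test concentration not given here.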 As to conditions: RPMI8226 myeloma viability, higher = more signal.
The nature of assay [16]: JC-1 mitochondrial signal, unstimulated HepG2 cells – cell-based, JC-1 fluorescence, 24 h, 100 nL compound, profiling panel (AID 1167). Also: test concentration not given here. As to conditions: HepG2 mitochondrial potential, higher = more signal.
Assay [17] in a line: JC-1 mitochondrial signal, unstimulated adipocytes – cell-based, JC-1 fluorescence, 3T3-L1 adipocytes, 24 h, 100 nL compound, profiling panel (AID 1168). Also: test concentration not given here. Particulars: JC-1 mitochondrial fluorescence, higher = more signal, called active from +8 up or from −8 down.
Assay [18] in a line: JC-1 mitochondrial signal, unstimulated myeloma cells – cell-based, JC-1 fluorescence, RPMI8226, 24 h, 100 nL compound, profiling panel (AID 1169). Also: test concentration not given here. As to conditions: JC-1 mitochondrial potential fluorescence, higher = more signal.
Assay [19] can be described thus: JC-1 mitochondrial signal, unstimulated MM1S myeloma – cell-based, JC-1 fluorescence, 24 h, 100 nL compound, profiling panel (AID 1170). Also: test concentration not given here. Particulars: MM1S mitochondrial potential, higher = more signal.
Assay [20] is described as follows: resazurin metabolic signal in A549 cells – cell-based, resazurin fluorescence, 24 h, PK04 Diversity Set, profiling panel (AID 1171). Also: test concentration not given here. Particulars: A549 viability, higher = more signal, called active from +8 up or from −8 down. (In general: Resazurin is reduced to fluorescent resorufin, in cell work by metabolically active cells.)

The structures appear in SMILES notation. The source made the active and inactive calls.

NADPH oxidase 2 (Homo sapiens), sequence (P04839 whole entry, looked up): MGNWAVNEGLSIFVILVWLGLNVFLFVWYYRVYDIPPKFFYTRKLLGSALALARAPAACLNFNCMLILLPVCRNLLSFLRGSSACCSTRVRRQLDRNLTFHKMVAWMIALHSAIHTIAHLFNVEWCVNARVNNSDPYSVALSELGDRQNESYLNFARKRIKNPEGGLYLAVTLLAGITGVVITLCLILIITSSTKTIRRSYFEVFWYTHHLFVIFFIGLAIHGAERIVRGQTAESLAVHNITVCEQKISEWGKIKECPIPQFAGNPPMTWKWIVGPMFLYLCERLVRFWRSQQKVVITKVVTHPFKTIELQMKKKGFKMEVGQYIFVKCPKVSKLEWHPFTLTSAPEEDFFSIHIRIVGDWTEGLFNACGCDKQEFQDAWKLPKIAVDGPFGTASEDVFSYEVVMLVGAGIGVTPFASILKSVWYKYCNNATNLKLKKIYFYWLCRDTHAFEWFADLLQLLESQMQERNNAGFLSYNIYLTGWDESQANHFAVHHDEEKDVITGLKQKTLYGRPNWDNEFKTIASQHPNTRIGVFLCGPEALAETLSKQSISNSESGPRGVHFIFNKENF
NADPH oxidase 5 (Homo sapiens), sequence (Q96PH1 whole entry, looked up): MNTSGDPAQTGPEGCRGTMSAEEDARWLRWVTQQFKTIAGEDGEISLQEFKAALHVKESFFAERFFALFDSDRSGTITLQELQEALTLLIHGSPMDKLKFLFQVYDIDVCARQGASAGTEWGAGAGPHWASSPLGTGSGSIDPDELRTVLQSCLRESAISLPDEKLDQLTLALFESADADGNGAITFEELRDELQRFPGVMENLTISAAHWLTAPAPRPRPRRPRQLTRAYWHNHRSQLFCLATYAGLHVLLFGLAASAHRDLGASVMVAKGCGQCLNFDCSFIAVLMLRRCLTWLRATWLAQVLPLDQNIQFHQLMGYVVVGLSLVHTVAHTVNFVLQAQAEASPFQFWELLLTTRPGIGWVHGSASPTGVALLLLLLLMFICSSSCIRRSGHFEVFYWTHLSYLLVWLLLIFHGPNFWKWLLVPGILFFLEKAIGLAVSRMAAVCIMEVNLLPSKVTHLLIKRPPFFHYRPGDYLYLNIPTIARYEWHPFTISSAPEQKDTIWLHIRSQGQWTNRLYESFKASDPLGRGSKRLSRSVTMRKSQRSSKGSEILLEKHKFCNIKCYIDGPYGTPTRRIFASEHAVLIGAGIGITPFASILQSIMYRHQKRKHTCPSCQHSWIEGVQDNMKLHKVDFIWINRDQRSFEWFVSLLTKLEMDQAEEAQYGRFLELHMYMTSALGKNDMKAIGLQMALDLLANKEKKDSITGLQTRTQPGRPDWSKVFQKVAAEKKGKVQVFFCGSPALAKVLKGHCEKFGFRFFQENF
NADPH oxidase 4 (Homo sapiens), sequence (Q9NPH5 whole entry, looked up): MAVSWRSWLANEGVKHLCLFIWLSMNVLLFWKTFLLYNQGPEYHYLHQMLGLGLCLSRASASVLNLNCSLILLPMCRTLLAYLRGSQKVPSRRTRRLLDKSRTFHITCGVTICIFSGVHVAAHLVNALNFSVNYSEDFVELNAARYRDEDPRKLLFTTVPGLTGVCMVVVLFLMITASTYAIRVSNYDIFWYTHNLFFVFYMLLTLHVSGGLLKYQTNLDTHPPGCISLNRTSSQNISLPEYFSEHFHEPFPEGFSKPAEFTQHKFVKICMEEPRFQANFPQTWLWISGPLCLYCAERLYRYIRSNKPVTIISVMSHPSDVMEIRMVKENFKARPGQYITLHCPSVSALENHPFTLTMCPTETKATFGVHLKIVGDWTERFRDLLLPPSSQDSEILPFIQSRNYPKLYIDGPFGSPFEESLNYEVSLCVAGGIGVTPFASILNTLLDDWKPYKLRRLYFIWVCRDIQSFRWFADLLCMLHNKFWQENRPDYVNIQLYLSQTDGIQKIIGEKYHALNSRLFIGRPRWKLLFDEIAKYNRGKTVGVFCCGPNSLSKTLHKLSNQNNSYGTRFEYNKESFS

As for `N#Cc1ccc(NN2C(C(O)c3ccc(I)cc3)C=CC3C(=O)N(c4ccccc4)C(=O)C32)cc1` (stereo not given), the z-score in assay [1] is -1.95 (inactive); in assay [3], 9.81 (active); in assay [4], 3.64 (inactive); in [5], -1.43 (inactive); in assay [6], 2.57 (inactive); in [7] it was -0.484. The z-score in assay [8] is -2.64 (inactive); in [9], -4.46 (inactive); in assay [10], -2.48; in [11], -0.668; in assay [12], -0.392; in [13], 0.0254. The z-score in assay [14] was -1.03; in assay [15], -0.251; in assay [16] it was -0.895; in assay [17] it was 0.641 (inactive); in assay [18] it was -0.586; in assay [19], -0.263. Moreover, the z-score in assay [20] was -0.383 (inactive). In addition, the composite z-score in assay [2] is 0.526.
As for `COCCOC(=O)N1C(=O)[C@@]2(c3cc(C#CC4=CCCCC4)ccc31)[C@H](C(=O)NC[C@H](O)c1ccccc1)[C@H]1C(=O)O[C@H](c3ccccc3)[C@H](c3ccccc3)N1[C@@H]2c1ccccc1OCCO`, the z-score in assay [1] was -0.499 (inactive); in [3], 3.23 (inactive); in assay [4] it was 1.95 (inactive); in assay [5], -0.032 (inactive); in assay [6], 1.78 (inactive); in assay [7] it was -0.178. In addition, the z-score in assay [8] is 1.53 (inactive); in assay [9] it was 0.911 (inactive); in assay [10], 1.2; in assay [11] it was -1.03; in [12] it was -0.383; in assay [13], -3.29. Also, the z-score is -3.21 in [14]; -4.04 in assay [15]; -1.46 in assay [16]; 2.6 (inactive) in assay [17]; -0.804 in [18]; -1.67 in assay [19]. Further, the z-score in [20] was -1.43 (inactive). In assay [2], this molecule gave a composite z-score of 0.705.
For the molecule `[N-]=[N+]=NCc1ccccc1C[C@]1(C(N)=O)N=C(c2ccc(OCCCO)cc2)O[C@H]1c1ccccc1CN=[N+]=[N-]`, the z-score is 0.0277 (inactive) in [1]; 29.3 (active) in assay [3]; 19.8 (active) in assay [4]; 1.82 (inactive) in assay [5]; 2.86 (inactive) in [6]; 2.41 in assay [7]. Also, the z-score is -1.06 (inactive) in [8]; 0.885 (inactive) in [9]; -0.692 in [10]; -0.633 in assay [11]; 1.76 in [12]; -1.35 in [13]. Besides, the z-score is -2.19 in assay [14]; -3.71 in assay [15]; 1.89 in assay [16]; 0.575 (inactive) in assay [17]; -0.937 in assay [18]; -0.621 in assay [19]. The z-score in [20] was -1.97 (inactive). For the same molecule, the composite z-score in [2] turned out to be 0.71.
With `CCCC[C@H]1OB(O)C[C@H]2C1=C(COC)C[C@H]1C(=O)N(Cc3ccccc3)C(=O)[C@H]12`, the z-score in assay [1] is 2.78 (inactive); in [3] it was 1.14 (inactive); in assay [4] it was -1.1 (inactive); in assay [5], 0.223 (inactive); in assay [6], -2 (inactive); in [7], 0.932. For the same molecule, the z-score is 0.034 (inactive) in assay [8]; 0.811 (inactive) in assay [9]; 1.37 in [10]; 0.485 in assay [11]; 0.938 in assay [12]; -0.0393 in assay [13]. For the same molecule, the z-score in [14] is 0.405; in assay [15], -0.537; in [16], 0.987; in assay [17] it was 0.835 (inactive); in [18], 0.361; in assay [19], 1.46. Besides, the z-score in assay [20] was 0.272 (inactive). Moreover, the composite z-score in assay [2] was -0.0969.
